# According to PubChem BioAssay AID1347416 (National Center for Advancing Translational Sciences (NCATS), 2020):
# Hit rate of the full screen: of about 4,100 compounds, about 1,600 (39%) were called active. Another 25% or so got no clear call; they are omitted. Calls follow the shape of the dose curve; as a rule, active = well fitted inhibition curve with a large enough effect; inconclusive = small, poorly fitted or top-dose-only effect; inactive = no such curve, though single readings can be large or run the other way. The list shows a part of the results.
# Assay: qHTS Validation assay for Inhibitors of Plasmodium falciparum Dd2 growth in vitro; also: nearly all actives have a fitted effect of over 70% in size
# Conditions: P. falciparum Dd2 in RBCs, SYBR Green growth, 72 h; series mostly up to 28.7 µM; activity change, negative = inhibition: at the top concentration
# Procedure, shortened: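 P. falciparum Dd2-infected red blood cells (2.5% hematocrit, 0.3% parasitemia) grown 72 h at 37 °C under 5% O2 with compounds in a titration, 29 uM to 0.5 nM final. Growth read as SYBR Green-1 fluorescence after ~16 h lysis; artesunate 300 nM as positive control.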
# % is scaled to controls: 0 for no effect and ±100 for the full control effect; potency is read from the fitted curve at half-maximal effect.
Compound,"activity change, negative = inhibition",Potency
COc1ccc(-c2[nH]nc3ncc(-c4ccc([S+](C)(=O)[O-])cc4)nc23)c(C)c1,,15.3 µM (active)
CCc1cccc(-n2c(=O)c3cccnc3n2CC(=O)Nc2ccc(F)c(C)c2)c1,,2.66 µM (active)
CCC(=O)N1c2ccccc2CC1C(=O)NCc1ccccc1C (stereo unspecified),-8.52% (inactive),
CNC(=O)N1CCC(Cc2nncn2C(C)C)C1 (stereo unspecified),21.1% (inactive),
CC(C)Oc1ccc(CCc2n[nH]c(=S)n2Cc2ccccc2)cc1,,5.31 µM (active)
O=C(c1ccc(C(F)(F)F)cc1)N1CCC2(CC1)C(=NC1CCCCC1)NC(=O)N2c1cc(F)cc(F)c1,-25.9% (inactive),
COc1cccc(NC(=O)c2ccc3c(c2)NC(C)(CCCCN2CCOCC2)CO3)c1 (stereo unspecified),2.98% [at 43.1 µM] (inactive),
CC1=NS(=O)(=O)N(Cc2ccc(F)c(F)c2)C=C1C(=O)O,15.4% (inactive),
COc1ccc(-c2cc(-c3cccc(OC)c3OC)cn3cncc23)cc1,,6.85 µM (active)
COc1cccc(CN2CCc3c(cc(C(=O)NCc4ccccn4)n3C)C2)c1,,15 µM (active)
CCOc1ccc2nc(N3CCN(C(=O)C(C)C)CC3)sc2c1,-11.4% (inactive),
COc1ccc(CN2CCC3(CC2)CC(O)CCO3)c(OC)c1 (stereo unspecified),-4% (inactive),
COc1ccc(-c2cnc3[nH]cc(CC(=O)NCc4cccnc4)c3c2)cc1OC,,1.53 µM (active)
Nc1cc(Cl)ccc1N1CCCC1,25.9% (inactive),
COc1ccccc1NC(=O)C1=C(C)Nc2ncnn2C1c1ccccc1C(=O)O (stereo unspecified),31.6% (inactive),
CCCOc1ccc(CCc2n[nH]c(=S)n2Cc2ccccc2)cc1,,5.31 µM (active)
Cc1noc(C)c1S(=O)(=O)NCC(=O)N1CCCCCCNC(=O)CC1c1ccccc1 (stereo unspecified),4.88% (inactive),
c1csc(-c2ccnc(N[C@H]3CO[C@H]4[C@@H]3OC[C@@H]4NCC3CCCCC3)n2)c1,,12.2 µM (active)
Cc1nccn1CC(=O)N1C[C@@H](COCC2CC2)[C@H](c2ccncc2)C1,34.9% (inactive),
COc1ccc(-c2nnc(C[C@@H]3C[C@@H](C(C)C)[C@H](CN4CCC(O)CC4)C=C3C)o2)cc1,,9.44 µM (active)
COC(=O)c1cccc(NC(=S)N[C@H]2CO[C@H]3[C@@H]2OC[C@H]3OC(=O)Nc2ccccc2)c1,7.55% (inactive),
COc1cc(NC(=O)CSc2nc3nc(C)c(Cc4ccc(C)cc4)c(C)n3n2)cc(OC)c1,-10.1% (inactive),
Oc1ccccc1-c1cc(-c2cccnc2)c2cncn2c1,,1.72 µM (active)

Compound,"activity change, negative = inhibition",Potency
CC(=O)N1CCN([C@H]2[C@@H]3OC[C@@H](O3)[C@@H](NC(=O)Nc3ccccc3)[C@@H]2O)CC1,7.1% [at 43.1 µM] (inactive),
Cc1cc(NC(=O)CN2CCN(c3ccc(O)cc3)CC2)no1,,4.73 µM (active)
CCCCCNc1nc2sc3c(c2c(=O)n1-c1cccc(Cl)c1)CCN(C)C3,,7.5 µM (active)
Cc1cc(Nc2ccc(C(C)C)cc2)n2ncnc2n1,,4.22 µM (active)
Cc1ccc(C)c(NC(=O)CN(C)C(=O)c2ccc(-c3cccc(C(F)(F)F)c3)o2)c1,,2.11 µM (active)
Nc1nonc1-n1nnc(C(=O)N/N=C/c2ccc(Cl)cc2)c1-c1ccc2c(c1)OCO2,,0.376 µM (active)
Cc1ccc(NC2=C(c3ccc(C(F)(F)F)cc3)C(=O)c3ccccc32)cc1F,,1.88 µM (active)
COc1ccc(S(=O)(=O)Nc2ccc(C)n(CC(=O)Nc3ccccc3)c2=O)cc1,,2.66 µM (active)
COc1cc(SC)ccc1C(=O)N[C@H]1CCN2C(=O)N(c3ccc(Cl)cc3)C(=O)[C@@H]2C1,-1.61% (inactive),
CC(C)c1ccc(OCC(=O)NC2CCCC2)cc1,-28.4% (inactive),
Cc1cc(=O)n(CC(=O)Nc2ccc(C)c(F)c2)c(N2CCc3ccccc3C2)n1,-8.95% (inactive),
CN(C)c1ccc(C(=O)NCc2nnc3cc(-c4nc(C5CC5)no4)ccn23)cc1,8.1% (inactive),
Fc1ccccc1Cn1nnc2c(-n3ccnc3)ncnc21,4.31% (inactive),
COCCOC1CCOC2(CCN(C(=O)c3ccco3)CC2)C1 (stereo unspecified),-41.3% (inactive),
COc1ccc(C2c3ccc4ccccc4c3Oc3ncn(CCCN(C)C)c(=N)c32)cc1 (stereo unspecified),,2.99 µM (active)
CCn1c(=N)n(CC(O)c2cccs2)c2ccccc21 (stereo unspecified),-26.2% (inactive),
Cc1cc(C)cc(N=Cc2[nH]c3ccc(Br)c(Cl)c3c2O)c1,,11.9 µM (active)
CCc1noc(-c2cccn3c(CNC(=O)COc4ccc(F)cc4)nnc23)n1,38.7% (inactive),
Oc1c(C(Nc2nccs2)c2ccc(C(F)(F)F)cc2)ccc2cccnc12 (stereo unspecified),,5.31 µM (active)
O=c1c2cc3c(nc2ncn1Cc1ccccc1F)CCCC3,0% (inactive),
O=C(NC1=C(Nc2ccc(F)cc2)C(=O)c2ccccc2C1=O)c1ccc(Cl)cc1,,0.842 µM (active)
COc1cccc(C(NC(C)=O)c2ccc3cccnc3c2O)c1 (stereo unspecified),,4.22 µM (active)
CCOc1ccccc1Nc1nc2ccccc2nc1NS(=O)(=O)c1ccc(Cl)cc1,-48.2% (inactive),
